ROS inducer: inducers of reactive oxygen species in cancer cells; U2OS ROS induction, H2DCF-DA fluorescence; ROS induction (% of piperlongumine), % at 10 µM; 2% of 46,000 active; AID 624156; in the data active means ROS induction above about 79%, passing the limit was not always enough;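 further: 0% = DMSO vehicle median and 100% = reference compound median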
YB-1 expression: YB-1 expression inhibition. U2OS, qRT-PCR YB-1 vs CDIP delta delta Cp, 16 h; hits give high values; zero = DMSO, each unit about twofold. delta delta Cp (YB-1 minus CDIP) (concentration not given with the values). 0.37% of 30,000 active;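 active means delta delta Cp rounded down to an integer at or above 3, about 3 SD of DMSO wells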;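 further: higher means less YB-1 transcript or more CDIP transcript relative to DMSO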
An asterisk follows results filed as active; . = no result shown. Shown are actives, neighbours in structure and some others; about 2.1% of the full set was active somewhere.

SMILES	ROS inducer	YB-1 expression
Cc1cc(-n2c(=S)[nH]c3ccccc3c2=O)ccc1Br	-15	.
C=CC(C)(C)[C@]12C=C(OC)C(=O)N3/C(=C/c4cnc[nH]4)C(=O)N[C@@]31N(OC)c1ccccc12	-8	-0.079
C=C1[C@@H](C)[C@H]2[C@H](Cc3ccccc3)NC(=O)[C@]23[C@H](OC(C)=O)C=C[C@](C)(O)C(=O)[C@@H](C)C/C=C/[C@H]3[C@@H]1O	23	-0.099
O=C1NC(=O)N(c2ccccc2)C(=O)/C1=C/c1ccco1	83*	-0.12
CCC(C)[C@H]1O[C@]2(C=C[C@@H]1C)C[C@@H]1C[C@@H](C/C=C(\C)[C@@H](OC3C[C@H](OC)C(O[C@H]4C[C@H](OC)[C@@H](O)[C@H](C)O4)[C@H](C)O3)[C@@H](C)/C=C/C=C3\CO[C@@H]4[C@H](O)C(C)=C[C@@H](C(=O)O1)[C@]34O)O2 (stereo partly specified)	36	0.19
O=C(CCNS(=O)(=O)c1ccccc1)Nc1ccc(Br)cc1C(=O)c1ccccc1	-3	.
O=C1NCN(c2ccccc2)C12CCN(CCCOc1ccc(F)cc1)CC2	0	-0.085
COc1ccc(Cl)cc1NC1=NCC(C)S1 (stereo unspecified)	-8	10*
C[C@@H]1O[C@@H](O[C@H]2[C@H](O)[C@@H](O)[C@H](O[C@@H]3C=C4CC[C@@H]5C(CC[C@]6(C)[C@@H](c7ccc(=O)oc7)CC[C@]56O)[C@@]4(C)CC3)O[C@@H]2CO)[C@H](O)[C@H](O)[C@H]1O (stereo partly specified)	61	-0.4
C[C@@H]1CN([C@@H](C)CO)C(=O)CCCn2nncc2CO[C@@H]1CN(C)C(=O)Oc1ccc2ccccc2c1	44	0.28
C/C=C\C(=O)O[C@@H]1C[C@H]2O[C@@H]3C=C(C)C(=O)C[C@]3(C)[C@]1(C)[C@]21CO1	6	0.98
O=C(NC1CN2CCC1CC2)c1cccc(Cl)c1 (stereo unspecified)	88*	-0.59
C=C(CO)C(=O)O[C@H]1CC(=C)[C@@H]2C[C@H](O)C(=C)[C@@H]2[C@H]2OC(=O)C(=C)[C@@H]21	96*	0.68
CO[C@H]1[C@H](O)[C@H](O[C@H]2CC[C@]3(C)C4CC[C@]5(C)[C@H](C6=CC(=O)OC6)CC[C@]5(O)C4CC[C@@H]3C2)O[C@@H](C)[C@@H]1O (stereo partly specified)	2	-0.012
C/C=C(/C)C(=O)O[C@H]1C(C)=C2[C@H]([C@@H]1OC(=O)CCCCC)[C@@](C)(OC(C)=O)C[C@H](OC(=O)CCC)[C@@]1(O)[C@H]2OC(=O)[C@@]1(C)O	9	.
O=C(CCCN1CCC2(CC1)C(=O)NCN2c1ccccc1)c1ccc(F)cc1	98*	0.12
C[CH2][Hg][S]c1ccccc1C(=O)O	136*	-0.6
C[C@@H]1O[C@@H](OC2CCC3(C)C4CCC5(C)C(C6=CC(=O)OC6)CCC5(O)C4CC[C@H]3C2)[C@H](O)[C@H](O)[C@H]1O (stereo partly specified)	8	2.1
CCOC(=O)C1=C(N)Oc2c(c(=O)oc3ccccc23)C1c1ccccc1 (stereo unspecified)	-5	.
C[C@]12CC[C@H](O)C[C@H]1CC[C@@H]1[C@@H]2CC[C@]2(C)[C@@H](c3ccc(=O)oc3)CC[C@]12O	-6	-0.034
C[C@H]1O[C@@H](O[C@H]2[C@@H](O)C[C@H](O[C@H]3[C@@H](O)C[C@H](O[C@H]4CC[C@@]5(C)[C@H](CC[C@@H]6[C@@H]5CC[C@]5(C)[C@@H](C7=CC(=O)OC7)CC[C@]65O)C4)O[C@@H]3C)O[C@@H]2C)C[C@H](O)[C@@H]1O	114*	0.021
CC(C)c1cc2c(cc1O)[C@@]1(C)C[C@@H](O)CC(C)(C)C1CC2 (stereo partly specified)	5	4.5*
C/C1=C/C(=O)O[C@@H]2C[C@@H](CC[C@H](C)/C=C\CC1)O[C@@](O)([C@@H]1CSC(=O)N1)C2	13	0.042
CC(C)c1cc2c(cc1O)[C@@]1(C)C[C@@H](O)CC(C)(CO)C1CC2 (stereo partly specified)	-1	-0.14

From PubChem
